Source: PubChem BioAssay
GPT2 inh = blocks human glutamate pyruvate transaminase 2. Recombinant GPT2, coupled pyruvate oxidase/HRP Amplex Red fluorescence. Potency, µM (highest dose often 57.7 µM), without a hit: at the highest dose activity change, negative = inhibition, most hits filed as inhibitors. AID 1671188. 100,000 tested, 0.25% active; further: nearly all actives have a fitted effect of over 60% in size
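Fluorescence of coupled pyruvate oxidase/HRP/Amplex Red system (50uM Amplex, 30 min, dark) reports pyruvate formed by GPT2. Enzyme reaction: 10ng/uL GPT2, 2mM L-alanine, 250uM a-KG, 30 min room temperature, pH 7.5; 50uM AOA control.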
hNpr1 antagonist = human Npr1 receptor antagonism. HEK293 hNpr1 GloSensor cGMP, ANP-stimulated luminescence. Potency, µM (highest dose often 46.3 µM), for the others: at the highest dose activity change, negative = inhibition, actives largely listed as inhibitors. 76,000 tested, 1.6% active. AID 1347048; calls by dose curve; further: nearly all actives have a fitted effect of over 60% in size
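Compound pre-incubated 30 min at room temperature on GloSensor-loaded HEK293 cells stably carrying hNpr1 and the pGS-40F cGMP biosensor. Stimulation uses hNppA at 0.1 nM final; luminescence is taken at baseline and 20 min post-agonist.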
HEK cytotox = cytotoxic compounds in HEK 293 cells | HEK 293 viability, ATP luminescence (CellTiter-Glo), 48-72 h | 94,000 tested, 6.6% active | Potency, µM (titrated, usually from 115 µM), for the others: at the top dose activity change, negative = cytotoxicity, most hits filed as inhibitors; further: nearly all actives have a fitted effect of over 60% in size
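Read-out: CellTiter-Glo ATP luminescence. Cells: HEK 293, 250 cells/well. Exposure: 48 or 72 hr, 37 degree Celsius.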
FLuc inh = Photinus pyralis luciferase inhibition; AID 1347043; purified P. pyralis luciferase, luminescence, biochemical; 76,000 tested, 2.5% active; Potency, µM (top dose mostly 115 µM), hits mostly inhibitors; P08659; further: nearly all actives have a fitted effect of over 65% in size
Target sequence (P08659 whole entry, looked up): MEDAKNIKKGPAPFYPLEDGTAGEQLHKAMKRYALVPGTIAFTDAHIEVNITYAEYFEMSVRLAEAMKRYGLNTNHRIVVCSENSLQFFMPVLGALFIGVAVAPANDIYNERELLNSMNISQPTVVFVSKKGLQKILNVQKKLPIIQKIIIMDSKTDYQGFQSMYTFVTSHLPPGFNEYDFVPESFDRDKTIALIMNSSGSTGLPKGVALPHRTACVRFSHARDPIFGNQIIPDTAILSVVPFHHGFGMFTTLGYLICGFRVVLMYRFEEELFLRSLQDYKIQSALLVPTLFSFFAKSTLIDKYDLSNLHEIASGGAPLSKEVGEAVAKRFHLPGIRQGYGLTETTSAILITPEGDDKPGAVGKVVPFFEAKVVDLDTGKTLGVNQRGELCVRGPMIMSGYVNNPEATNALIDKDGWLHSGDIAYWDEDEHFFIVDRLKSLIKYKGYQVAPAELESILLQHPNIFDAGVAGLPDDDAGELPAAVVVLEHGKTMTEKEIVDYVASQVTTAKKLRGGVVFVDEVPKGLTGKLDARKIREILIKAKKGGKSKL
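Luminescence read by CCD imaging after purified firefly luciferase (10nM final) was added to substrate buffer holding 10uM D-luciferin and 10uM ATP, pH 7.5, pre-dosed with compound.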
3T3 cytotox = cytotoxic compounds in NIH 3T3 cells. NIH 3T3 viability, CellTiter-Glo ATP luminescence, 48-72 h. Potency, µM (titrated, usually from 96.7 µM), for the others: at the highest dose activity change, negative = cytotoxicity, usual class: inhibitors. 94,000 tested, 4.3% active. AID 1345082; further: nearly all actives have a fitted effect of over 55% in size
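Cytotoxicity is measured as loss of cellular ATP: NIH 3T3 cells (400/well) are exposed to compound for 48 or 72 hr at 37 °C, then CellTiter-Glo luminescence is imaged after 10 min at room temperature.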
* marks the source's active call; other numbers are inactive results; i = inactive; ? = inconclusive; . = no result shown; [ ] = remark or other dose. Sampled rows, rich in hits. Any-hit rate of the full collection: about 10%. Unless noted, the call rests on the fitted dose curve; in most records, active means well fitted curve in the direction sought with a large enough effect; inconclusive means small, poorly fitted or top-dose-only effect, or another doubt; inactive means no such curve, though single readings can be large; an effect the other way counts as inactive or inconclusive. On the % scale 0 is the no-effect control and ±100 the full control effect; potency means the concentration at half of the fitted maximal effect.

SMILES	GPT2 inh	hNpr1 antagonist	HEK cytotox	FLuc inh	3T3 cytotox
Fc1ccc(CN2CC[C@H](c3nc4ccc(C(F)(F)F)cc4[nH]3)C2)cc1F	?	?	10µM*	i	13µM*
Cc1cnc(CC2CCCN(C(=O)C3CCC3)C2)n1Cc1ccccc1 (centres undefined)	i	4%	-4%	i	5%
COc1ccccc1CNC(=O)C1CCCN1Cc1cccc(-c2ccc(C)c(Cl)c2)c1 (centres undefined)	.	.	40µM*	.	40µM*
CN1C[C@@H](NC(=O)Nc2ccccc2)C[C@H]1c1nc(-c2ccccc2)no1	i	-10%[70.6 µM]	?	i	-34%[138 µM]
CC(C)N1CC(C(=O)NCCc2ccccc2F)NC1=O (centres undefined)	i	.	0%[172 µM]	.	-23%[138 µM]
CCCN1CCC(N2CCC(C(=O)Nc3cccc(-c4cccc(F)c4)c3)CC2)CC1	-9%	-20%	22µM*	i	25µM*
Cc1nnc(-c2cc(C(=O)NC3CCOCC3)ccn2)n1CCc1ccccc1	i	4%[70.6 µM]	i	i	89µM*
O=C(c1cc(F)ccc1F)N1CCC(n2cc(-c3nc(-c4ccccc4)no3)nn2)CC1	i	-30%	?	i	?
CN(C)c1ccc(CN2CCC3(C2)C(=NC2CCCC2)NC(=O)N3c2cc(F)cc(F)c2)cc1 (centres undefined)	i	.	?	.	?
O=C(Nc1ccnn1C1CCN(Cc2ccc(-c3ccccc3)cc2)CC1)C1CC1	2%	?	?	i	35µM*
O=C(Nc1ccccc1)Nc1ccc([C@H]2OCC(=O)N(Cc3ccccc3)[C@@H]2CO)cc1	i	-17%[70.6 µM]	71µM*	?	89µM*
Cc1noc(C)c1CN1CCC2(CC1)COCCN2C(=O)OCc1ccccc1	-3%[88.5 µM]	-2%[70.6 µM]	?	i	-12%[138 µM]
CC(=O)OCC(=O)O[C@@H]1[C@H]2[C@@H](OC(=O)c3ccccc3)[C@@H](C)C[C@]2(O)[C@H](OC(C)=O)C2(C)[C@H]3CC(C)(C)C(=O)[C@@H]3CC1(OC(C)=O)[C@@H]2OC(C)=O (some centres undefined)	i	.	.	.	.
Cc1ccc(-n2c(C3CCN(C(=O)c4ccc(F)c(Cl)c4)CC3)n[nH]c2=O)cc1	2%	-8%	-2%	i	13µM*
O=C(Nc1ccccc1)N1Cc2[nH]cnc2C[C@H]1c1nc(-c2ccccc2)no1	-16%[88.5 µM]	-21%[70.6 µM]	-10%[172 µM]	40µM*	?
O[C@@H]1C[C@@H](c2nc(-c3ccc4c(c3)OCO4)no2)N(CCCc2ccccc2)C1	-5%[88.5 µM]	-4%[70.6 µM]	?	35µM*	?
COCCNC(=O)c1c(C)noc1-c1cc(OC)c(OC)c(OC)c1	-2%	4%	-1%	i	-4%
CCCNC(=O)C1c2ccccc2C(=O)N(C2CCCCC2)C12CCCCC2 (centres undefined)	0%	2%	40µM*	i	?
O=C(NCCc1ccc(Cl)cc1)c1ccc2nnc(CC3CC3)n2c1	3%	.	?	.	?
O=C(NCCc1ccccc1)c1ccc2oc(-c3ccncc3)nc2c1	-4%	.	-11%	.	-32%
CC(=O)Nc1ccc(CN2CCC3(CC2)CC(c2cccc(C(F)(F)F)c2)=NO3)cc1	3%	-7%	40µM*	i	35µM*
O=C(Cc1cccc(Cl)c1)NC1CCN(Cc2cccc(-c3cccs3)c2)CC1	-3%	.	22µM*	.	11µM*
COc1ccc(F)cc1-c1cccc(C(=O)NCCNC(=O)Nc2ccccc2F)c1	.	.	20µM*	.	?
CC(C)C[C@@H]1N[C@H](C(=O)NC2CCCC2)Cc2cn(CC3CC3)c3cccc1c23	-11%[88.5 µM]	4%[70.6 µM]	45µM*	i	35µM*
CC(C)CCN1CCc2nc(C(=O)Nc3ccc(Cl)cc3)oc2CC1	-11%[88.5 µM]	?	?	?	?
COc1ccc(-c2nc(C(C)C)nc3c2CCN(C(=O)c2ccccc2C)CC3)cc1	4%	-1%	?	i	?
